In the OligoGym collection:

Biological target: MYO1F
Assay: pooled miR-30 sensor sort-seq; sequence = guide strand
Conditions: shRNA
Further: reference of the scale not given here.

Sequence | sensor-assay potency score (higher = more potent)
TTCTTCACTTTCTCTCGCCCAA | -0.544
TAGCACTCAGAGTCTCACCAAA | -0.917
TTCTGGAAGATCTCGAAGCCGT | -0.863
TTGGCTGCCACTGTCTTCCCAG | -0.239
TTCCGGTACATGTTGTCCGTGA | 0.0719
TTGGCTTGTTTCTTGATCTTGG | 0.371
TCATTTTGCATGACCACGCGGG | -0.396
AAAGTCGCTTCTGTCGTCCGTG | -0.528
TAGTGTGTCGCTGAAGGTGAGG | -0.748

Biological target: MYRIP
Assay: as above
Conditions: shRNA

Sequence | sensor-assay potency score (higher = more potent)
ATCTTCTGCAGGATTGTCGTGG | -0.78
TTATCTCTTATAAACACTCTAA | -0.392
TTTTGCTTTGAATCACACCAAC | -1.21
TTTAATAGTAAATTAAATCTTT | -0.26
TGACACATAACACAGCATCAGC | -1.31
ATTGCTAACTCGTACAGCCTGT | -0.149
TTAAATAATAATTCCCACCTTC | 0.152
TTTTGCTCTTCTGTTTTCGTAT | -0.368
TAACACAACAATAGTTGCTTTT | -1.01
TTTTCGTATAATCTTCTGCAGG | -1.35

Biological target: MYST1
Assay: as above
Conditions: shRNA

Sequence | sensor-assay potency score (higher = more potent)
TACTTGAGGCAGTACTCGCAGA | -0.834
TTGACTTGCTTGTGCTTGGGGG | 0.169
TTGTCCACATACTTCACCTTGG | -0.263
TTGATGGACAGTGTGCCCCGGA | -0.00673
TTTGCCATCAACTTCGTGCACG | -0.42
TACTTGACCATATTGAGGGATT | -1.22
TTGGTTGCGAGTGATCTTGCGC | -0.436
TTGCGGTAGATCTCTTTCCCGG | -0.991
TTTGAGGTGCTCCTCCACCAGC | -1.45
TATTTCATGTACTTGAGGCAGT | 0.803
TACTTCTCTGAGTTCTTCTGTA | 0.544
TACAGCATCCTTCACTGTCTTG | -0.889

Biological target: MYST4
Assay: as above
Conditions: shRNA

Sequence | sensor-assay potency score (higher = more potent)
TTATTTTCTGTATAGCTTCAAG | -0.855
TTTGATGAGATCATCTTCTGGT | 1.05
TATACAATAACTGAAATGCTAA | -0.972
TATTTCAGTATCATCATCCTGA | 0.932
TTCAGTAACGACATCCTTGTTT | -0.1
TTTTCGATTGTACTTTTGCAGG | -1.34
TTGGCTTTTAGCACCATCTGGA | 0.342
TTTGAGAACTGAGCCATCCTGA | 0.202
TTACTGTTAGCACAACACTTGT | -0.946
